Among the data in PubChem BioAssay AID624491 (Broad Institute, 2012) are activation (NLG inhibition) values, retold here.

Each structure is given as a SMILES string. Among all 1,800 compounds or so, about 1,400 (78%) were called active. Another 2% or so got no clear call; they are omitted.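 Rule for the calls: active = fitted curve crossing a set activation limit at or below the highest valid dose tested; inconclusive = flat fit at 30 to 70% activation, or poor fit; inactive = the rest, including signal decreases.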 So high a share suggests a set chosen from earlier hits. Only a sample is shown. A call without a number means that no potency is given here. Potency and affinity values are given separately.

The nature of the assay: blockers of NLG process in reporter cells – D54 ERlucT cells, luminescence, cherry-picks, dose response (AID 624491).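 Note: signal gain reflects blocked N-linked glycosylation of a luciferase reporter.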 The settings on record: D54 ERlucT glycosylation luciferase reporter, 24 h, 100% = twice neutral-control luminescence; series mostly up to 19.5 µM. For orientation: Reporter assays use an easily measured gene product as a stand-in for the process of interest.
For `COc1cc(/C=C(/C(=O)c2cccs2)c2nc3ccccc3[nH]2)cc(OC)c1O`, the activation (NLG inhibition) result is “inactive”.

Consider `O=C(N/N=C/c1ccc2c(c1)OCO2)C1COc2ccccc2O1` (centres undefined), for which the activation (NLG inhibition) result is “inactive”.

In the case of `N#Cc1c(NC(=O)/C=C/c2ccco2)sc2c1CCCC2`, the activation (NLG inhibition) entry is “inactive”.

As to `COC(=O)C1=C(C(=O)OC)[C@@H]2N(Cc3ccccc3)c3ccccc3[C@@]23C[C@@H](C(=O)OC)N(C(=O)c2cc(C)oc2C)C3=N1`, the activation (NLG inhibition) result was “inactive”.

In the case of `CC(C)C1N=C(c2ccc3c(c2)OCO3)CC(c2ccccc2O)N1` (centres undefined), the activation (NLG inhibition) result is “inactive”.

Take `CC(=O)c1ccc(OCC(O)CN2CCN(CCN3C(=O)c4cccc5cccc(c45)C3=O)CC2)cc1` (centres undefined): the activation (NLG inhibition) result is “inactive”.

With `COc1ccc(-c2cc(C(F)F)n3ncc(C(=O)n4ccnc4C)c3n2)cc1`, the activation (NLG inhibition) result is “inactive”.

On to `Cc1ccc(-c2cc(C(F)F)n3ncc(C(=O)N4CCc5ccccc54)c3n2)cc1`, for which the activation (NLG inhibition) entry was “inactive”.

For the compound `CC(=O)N(C(C)=O)n1c(C)nc2sc3c(c2c1=O)CCCC3`, the activation (NLG inhibition) result is “inactive”.

In the case of `O=C1/C(=C/c2ccccc2)CCc2ccc(Cl)nc21`, the activation (NLG inhibition) entry was “inactive”.

In the case of `COc1cccc(-n2c(SCC(=O)NC3CCCCC3)nc3n[nH]c(C)c3c2=N)c1`, the activation (NLG inhibition) result was “inactive”.

Turning to `NC(=O)c1ccc2c(=O)n3c(-c4cc(Cl)c(N)c(Cl)c4)csc3nc2c1`, the activation (NLG inhibition) result is “inactive”.

`Cc1ccnc(NC(=O)Nc2ccc3c(c2)N(C)C(=O)CS3)c1`: the activation (NLG inhibition) result is “inactive”.

Take `COC(=O)c1ccc(Oc2cc(C)nc(-n3nc(C)cc3C)n2)cc1`: the activation (NLG inhibition) entry is “inactive”.

`Cc1ccc2cc3c(N)c4c(C)ccc(C)c4nc3nc2c1`: the activation (NLG inhibition) result was “inactive”.

Regarding `Cc1ccc(N2C(=O)c3cccc4c([N+](=O)[O-])ccc(c34)C2=O)c2cccnc12`, the activation (NLG inhibition) entry was “inactive”.

For `Cc1cc(N2CCN(c3ccc([N+](=O)[O-])c4cccnc34)CC2)c2ccccc2n1`, the activation (NLG inhibition) entry is “inactive”.

In the case of `Cc1ccc2c(c1)NC(=O)[C@@]1(C)[C@@H](c3ccccc3)[C@H]3COc4ccccc4[C@@H]3N1C2=O`, the activation (NLG inhibition) entry is “inactive”.

For `CCN(CC)c1ccc(/C=C/c2cccc[n+]2C)c(OC)c1`, the activation (NLG inhibition) entry is “inactive”.

In the case of `COc1ccc(C=C(c2nc3ccccc3s2)c2nc3ccccc3s2)cc1O`, the activation (NLG inhibition) entry was “inactive”.

For `O=C(N/N=C/c1ccccn1)c1sc2ccccc2c1Cl`, the activation (NLG inhibition) entry was “inactive”.

As to `CC(=O)Nc1cccc(-c2ccnc3c2CC(C(=O)NCc2ccco2)O3)c1` (centres undefined), the activation (NLG inhibition) entry is “inactive”.

With `Nc1nc(-c2ccccn2)nc(N)c1Cc1ccc(Cl)cc1Cl`, the activation (NLG inhibition) result is “inactive”.

`CC(=O)Nc1cccc(-c2ccnc3c2CC(C(=O)NCc2ccc(F)c(F)c2)O3)c1` (centres undefined): the activation (NLG inhibition) entry was “inactive”.

On to `COc1ccc(CNC(=O)C2Cc3c(-c4ccc5c(c4)OCO5)ccnc3O2)cc1OC` (centres undefined), for which the activation (NLG inhibition) result is “inactive”.

With `CN(C)Cc1c(O)ccc2c1O/C(=C\C=C\c1ccccc1)C2=O`, the activation (NLG inhibition) result is “inactive”.

For the compound `COc1ccc(OC)c(NS(=O)(=O)c2ccc(N3CCCC3=O)cc2)c1`, the activation (NLG inhibition) result is “inactive”.

For the compound `O=C(CC(O)c1ccncc1)c1ccccc1O` (centres undefined), the activation (NLG inhibition) result was “inactive”.

In the case of `COc1ccc(Cl)cc1/C=C/c1ccc2cccc(O)c2n1`, the activation (NLG inhibition) entry was “inactive”.

Turning to `CCOC(=O)c1[nH]c2ccc(F)cc2c1NC(=O)C(C)N1CCc2cc(OC)c(OC)cc2C1` (centres undefined), the activation (NLG inhibition) entry is “inactive”.

Take `C#CC(=O)CC1(CN(Cc2ccccc2)C(=O)OC(C)(C)C)CCCCC1`: the activation (NLG inhibition) entry is “inactive”.

With `CCN(CC(=O)Nc1ccccc1OC)CC(=O)Nc1ccccc1-c1ccccc1`, the activation (NLG inhibition) entry is “inactive”.

As for `COC(=O)c1cc(=O)n(Cc2ccc3c(c2)OCO3)c(=Nc2ccc(F)c(Cl)c2)s1`, the activation (NLG inhibition) entry is “inactive”.

Turning to `CC1=C([N+](=O)[O-])C(c2ccccc2)C2=C(N1)c1ccccc1C2=O` (centres undefined), the activation (NLG inhibition) entry was “inactive”.

As for `COc1cc2cc(/C=C/C(=O)c3ccco3)c(Cl)nc2cc1OC`, the activation (NLG inhibition) result was “inactive”.

For the compound `COc1ccc([N+](=O)[O-])cc1NC(=O)CCN1CCN(CCO)CC1`, the activation (NLG inhibition) entry was “inactive”.

As for `NC(=O)CC(NC(=O)Cc1ccc(Cl)cc1)c1ccc(NC2CC3CCC2C3)c([N+](=O)[O-])c1` (centres undefined), the activation (NLG inhibition) result is “inactive”.

In the case of `NC(=O)CC(NC(=O)c1ccc(Br)cc1)c1ccc(N2CCCCCCC2)c([N+](=O)[O-])c1` (centres undefined), the activation (NLG inhibition) result is “inactive”.

On to `NC(=O)CC(NC(=O)Cc1ccc(Br)cc1)c1ccc(NC2CCCC2)c([N+](=O)[O-])c1` (centres undefined), for which the activation (NLG inhibition) result was “inactive”.

For `CC(C)Nc1ccc(C(CC(N)=O)NC(=O)Cc2ccc(Br)cc2)cc1[N+](=O)[O-]` (centres undefined), the activation (NLG inhibition) entry was “inactive”.

As to `NC(=O)CC(NC(=O)Cc1ccc(Br)cc1)c1ccc(NCc2cc(F)ccc2F)c([N+](=O)[O-])c1` (centres undefined), the activation (NLG inhibition) entry was “inactive”.

Take `CCCOc1ccc(F)cc1-c1cc(C(=O)Nc2ccc(C(C)C)cc2)[nH]n1`: the activation (NLG inhibition) entry is “inactive”.

With `Oc1c(Br)cc(Br)cc1CNc1cccc2cccnc12`, the activation (NLG inhibition) entry is “inactive”.

Regarding `Nc1c(C(=O)Nc2ccc(S(=O)(=O)N3CCCC3)cc2)sc2nc3cc4c(cc3cc12)CCC4`, the activation (NLG inhibition) entry was “inactive”.

On to `c1ccc2c(-c3nc4ccccc4[nH]3)cccc2c1`, for which the activation (NLG inhibition) result was “inactive”.

For the compound `CCc1nn(C(C)C(=O)N2CCN(c3ccc(OC)cc3)CC2)c(=O)c2cc3occc3n12` (centres undefined), the activation (NLG inhibition) entry is “inactive”.

On to `COc1cccc(C(=O)Nc2ccc3c(c2)C(=O)c2ccccc2C3=O)c1`, for which the activation (NLG inhibition) entry was “inactive”.

In the case of `O=C(Nc1ccccc1-c1ccccc1)C1CCCC1`, the activation (NLG inhibition) entry is “inactive”.

`CC#CC#Cc1cccc(=O)o1`: the activation (NLG inhibition) entry is “inactive”.

With `O=C(/C=C/c1ccccc1)c1ccc2c3c(cccc13)CC2`, the activation (NLG inhibition) result was “inactive”.

Consider `Cc1cc(NC(=O)CSc2nc3ccccc3c(=O)n2C2CCCC2)no1`, for which the activation (NLG inhibition) entry is “inactive”.

Consider `Cc1cc(NC(=O)/C=C/C(=O)N(CC(=O)NC2CCCC2)c2ccc(F)cc2)no1`, for which the activation (NLG inhibition) result was “inactive”.

Take `Nc1nc(Nc2ccccc2)sc1C(=O)c1ccccc1`: the activation (NLG inhibition) entry is “inactive”.

As for `COc1cc2ccccc2cc1C(=O)N1CCc2ccccc21`, the activation (NLG inhibition) result is “inactive”.

Turning to `COc1ccccc1N1CCN(C(=O)c2ccc(Cl)c(S(=O)(=O)NCc3ccco3)c2)CC1`, the activation (NLG inhibition) entry was “inactive”.

As for `CCOc1ccc(S(=O)(=O)Nc2cc(OC)ccc2OC)cc1`, the activation (NLG inhibition) entry was “inactive”.

With `COc1cc(-c2nc3cnccn3c2Nc2ccc(C)cc2)ccc1O`, the activation (NLG inhibition) entry was “inactive”.

As for `COCCCNC(=O)c1cccc2c(-c3ccc(O)c(OC)c3)coc12`, the activation (NLG inhibition) result was “inactive”.

Take `COc1cc(OC)cc(C(=O)NNC(=O)c2ccc3ccccc3n2)c1`: the activation (NLG inhibition) entry was “inactive”.

In the case of `CC(C)[n+]1ccn(C2=C([O-])c3ccccc3C(=O)/C2=N\S(=O)(=O)c2ccccc2)c1`, the activation (NLG inhibition) entry was “inactive”.

Consider `CCC(C)[C@H](NC(=O)N1CC(=O)Nc2ccccc21)C(=O)Nc1ccccc1C` (some centres undefined), for which the activation (NLG inhibition) entry is “inactive”.

On to `CC(C)c1ccc(NC(=O)[C@@H](NC(=O)N2CC(=O)Nc3ccccc32)C(C)C)cc1`, for which the activation (NLG inhibition) result was “inactive”.

`O=C(CNC(=O)N1CC(=O)Nc2ccccc21)NCCCc1ccccc1`: the activation (NLG inhibition) result was “inactive”.

Take `O=C(Nc1cccc2ncccc12)c1ccc([N+](=O)[O-])o1`: the activation (NLG inhibition) entry is “inactive”.

`O=C(Nc1cccc(-c2nc3ncccc3o2)c1)c1sc2ccccc2c1Cl`: the activation (NLG inhibition) entry is “inactive”.

For `C(=N\Nc1nc2ccccc2[nH]1)/c1ccc2ncccc2c1`, the activation (NLG inhibition) entry is “inactive”.

In the case of `COc1ccc(/C=C/C(=O)c2ccccc2)cc1COc1ccccc1F`, the activation (NLG inhibition) entry was “inactive”.

In the case of `CC1(C(=O)NCC2CC2)Cc2c(-c3cccc(C(F)(F)F)c3)ccnc2O1` (centres undefined), the activation (NLG inhibition) result was “inactive”.

As for `CC(=O)Nc1cccc(-c2ccnc3c2CC(C)(C(=O)NCc2cccc(Cl)c2)O3)c1` (centres undefined), the activation (NLG inhibition) entry was “inactive”.

As for `CC1(C(=O)NCC2CCOCC2)Cc2c(-c3cccc(C(F)(F)F)c3)ccnc2O1` (centres undefined), the activation (NLG inhibition) result is “inactive”.

As for `Cc1nc(C)c(C(=O)N/N=C/c2c[nH]c3ccccc23)s1`, the activation (NLG inhibition) result is “inactive”.

Consider `CCOc1ccc(C(C)=O)cc1COc1cccnc1[N+](=O)[O-]`, for which the activation (NLG inhibition) result is “inactive”.

For `O=C(Oc1c(Cl)cc(Cl)c2cccnc12)c1ccco1`, the activation (NLG inhibition) result was “inactive”.

`COc1ccccc1NC(=O)c1ccc(-c2ccc(Br)cc2)o1`: the activation (NLG inhibition) result was “inactive”.

Consider `Cc1ccc(OCCNC(=O)c2cccc(S(=O)(=O)NCc3ccccc3)c2)cc1`, for which the activation (NLG inhibition) entry is “inactive”.

For `CCCCn1c(SCC(=O)Nc2cc(C(F)(F)F)cc(C(F)(F)F)c2)nnc1C(CC)N(C)C` (centres undefined), the activation (NLG inhibition) entry is “inactive”.

With `COc1ccc(Oc2ccc(/C=C/C(=O)c3cccc(OC)c3)cc2[N+](=O)[O-])cc1`, the activation (NLG inhibition) entry was “inactive”.

With `Cc1cnc2cc(Cl)c(Cl)cc2n1`, the activation (NLG inhibition) entry was “inactive”.

For the compound `CCOC(=O)C1=C(C)N=C2SC=C(C)N2C1c1ccc(OC)cc1` (centres undefined), the activation (NLG inhibition) result is “inactive”.

Regarding `COc1ccc(CCNC(=O)c2cc(-c3ccco3)on2)cc1OC`, the activation (NLG inhibition) entry was “inactive”.

On to `O=C(/C=C/c1cccnc1)c1ccc(F)c(F)c1`, for which the activation (NLG inhibition) result is “inactive”.

For the compound `O=C(/C=C/c1ccccc1Cl)c1ccc(O)cc1`, the activation (NLG inhibition) result was “inactive”.

For `O=C(C=Cc1cccnc1)c1ccccc1`, the activation (NLG inhibition) result was “inactive”.

Take `CCOC(=O)c1[nH]c(C)c(C(=O)c2ccc(C)cc2)c1C`: the activation (NLG inhibition) result is “inactive”.
